In publication PMC4336329 (PLoS ONE, 2015):
The campaign covered roughly 310,000 compounds. About 14,000 (4.5%) showed an effect of 50% or more. The effect is printed as a negative number. For the sample, strong results were picked, then their nearest neighbours and some compounds at random.

target: human ether-à-go-go-related gene (hERG) potassium channel (human, UniProt Q12809); experiment: primary screen, population patch clamp on CHO cells stably expressing hERG; higher = less effect of the substance
Sequence (Q12809 whole entry, looked up): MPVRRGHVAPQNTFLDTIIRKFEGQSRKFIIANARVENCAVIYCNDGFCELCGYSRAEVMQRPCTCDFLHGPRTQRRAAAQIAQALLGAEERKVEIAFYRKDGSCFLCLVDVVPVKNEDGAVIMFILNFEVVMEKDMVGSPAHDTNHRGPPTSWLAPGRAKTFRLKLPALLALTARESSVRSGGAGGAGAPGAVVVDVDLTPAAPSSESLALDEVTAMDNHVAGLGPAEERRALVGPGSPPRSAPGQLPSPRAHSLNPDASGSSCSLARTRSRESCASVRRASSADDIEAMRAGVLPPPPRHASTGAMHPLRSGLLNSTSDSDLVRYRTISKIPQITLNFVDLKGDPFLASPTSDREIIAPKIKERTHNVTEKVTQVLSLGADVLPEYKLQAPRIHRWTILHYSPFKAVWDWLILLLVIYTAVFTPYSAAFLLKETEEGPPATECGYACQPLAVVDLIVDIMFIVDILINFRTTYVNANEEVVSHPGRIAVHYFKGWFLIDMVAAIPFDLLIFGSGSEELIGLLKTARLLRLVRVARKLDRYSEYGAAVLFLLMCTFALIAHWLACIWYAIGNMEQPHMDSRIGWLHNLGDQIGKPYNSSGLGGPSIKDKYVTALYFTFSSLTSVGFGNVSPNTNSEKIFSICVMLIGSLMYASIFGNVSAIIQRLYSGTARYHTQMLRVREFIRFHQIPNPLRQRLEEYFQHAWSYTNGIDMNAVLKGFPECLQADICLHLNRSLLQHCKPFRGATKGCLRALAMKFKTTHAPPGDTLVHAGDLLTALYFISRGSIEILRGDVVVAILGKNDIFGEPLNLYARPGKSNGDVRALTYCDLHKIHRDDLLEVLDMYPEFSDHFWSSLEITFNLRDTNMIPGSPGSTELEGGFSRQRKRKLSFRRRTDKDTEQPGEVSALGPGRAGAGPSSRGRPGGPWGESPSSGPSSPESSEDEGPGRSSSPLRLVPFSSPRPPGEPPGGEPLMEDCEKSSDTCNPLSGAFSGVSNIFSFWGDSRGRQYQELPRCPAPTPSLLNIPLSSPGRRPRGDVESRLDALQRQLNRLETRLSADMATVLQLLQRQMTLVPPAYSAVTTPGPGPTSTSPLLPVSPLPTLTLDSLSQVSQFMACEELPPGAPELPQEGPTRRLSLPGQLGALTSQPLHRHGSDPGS
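Note: peak tail current of the secondary pulse compared with the same well before compound.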

Row | Structure (SMILES) | hERG current change (%, negative = inhibition) at 10uM
1 | COc1ccccc1/C=C/C1=NC(=C\C=C/c2ccccc2)/C(=O)O1 | 3.98%
2 | COC(=O)c1cccc(S(=O)(=O)N2CCOCC2)c1 | 6.61%
3 | COCCn1c(=N)c(S(=O)(=O)c2ccc(F)cc2)cc2c(=O)n3cccc(C)c3nc21 | -22.5%
4 | N#Cc1ccccc1OCC(=O)N(Cc1nnc(-c2ccccc2Cl)o1)C1CC1 | -48.7%
5 | Cc1ccc(NC(NC(=O)OCCn2c([N+](=O)[O-])cnc2C)C(Cl)(Cl)Cl)cc1 (stereo not shown) | 6.71%
6 | CC(C)[C@H](NC(=O)OC(C)(C)C)C(=O)N1CCC(C(=O)N[C@@H](C)C(=O)Nc2ccc(F)cc2)CC1 | 10.7%
7 | CCOc1[nH]n(-c2ccc(Cl)cc2)c(=O)c1C=NCc1cccnc1 | -42.1%
8 | COc1ccc(C(c2nnnn2Cc2ccccc2)N2CCN(C(=O)c3ccco3)CC2)cc1 (stereo not shown) | -60.6%
9 | O=C(Nc1ccc(Br)cn1)c1cccc2ccccc12 | 12.2%
10 | CCc1ccc(C(=O)NC(=S)NCc2cccnc2)cc1 | -40.7%
11 | CCOC(=O)c1cn2nc(Oc3ccc(C)cc3)ccc2n1 | 1.97%
12 | Nc1cccc(-n2cccc2)c1 | 18.5%
13 | CN(C(=O)c1cccnc1)c1nnc(-c2cnccn2)s1 | 8.06%
14 | CC(C)(C)c1nc(SCC(=O)NCc2cccs2)c2ccccc2n1 | -0.222%
15 | CN1CCc2c(sc3c2C(=O)NC(/C=C/c2ccco2)N3)C1 (stereo not shown) | -27.4%
16 | O=C(CN1CCCC1)Nc1ccccc1Sc1ccc(Cl)cc1 | -31.1%
17 | CCC1CCCCN1CC(=O)c1ccc(OC(F)F)cc1 (stereo not shown) | -77.7%
18 | Cc1ccccc1CN1C(=O)c2ccccc2Sc2ccc(C(=O)NCCN3CCOCC3)cc21 | -69.6%
19 | CCn1c(NCc2ccc(N(C)C)cc2)nc2ccccc21 | -41.2%
20 | CN(C)c1ccc(C=C2C(=O)NC(=O)NC2=O)cc1[N+](=O)[O-] | 30.8%
21 | CC1(C)CC(=O)C(C=NCCN2CCN(C(=S)Nc3ccc(F)cc3)CC2)=C(O)C1 | -27.8%
22 | COc1ccccc1CNC(=O)c1ccc(-c2ccccc2Cl)o1 | 4.13%

Row | Structure (SMILES) | hERG current change (%, negative = inhibition) at 10uM
23 | Cc1nnc(NC(=O)CN2CCN(Cc3c(Cl)cccc3Cl)CC2)s1 | 9.97%
24 | O=C(CN1CCCCC1)N1CCCc2c1c(=O)oc1ccc(OCc3ccccc3)cc21 | -54.6%
25 | CCN1C(C(=O)Nc2cc(C)on2)=C(O)c2ccccc2S1(=O)=O | 24.7%
26 | CC1CCc2cc(F)ccc2N1C(=O)c1ccncc1 (stereo not shown) | 7.7%
27 | CCOC(=O)c1cnn(-c2ccccc2)c1NC(=O)CN1CCOCC1 | 16.1%
28 | O=C(N/C(=C\c1ccc([N+](=O)[O-])cc1)C(=O)N1CCCCC1)c1ccccc1Br | -59.4%
29 | O=C(Nc1cccnc1)/C(N=Nc1cccnc1)=C(\O)c1ccccc1 | -53%
30 | O=C(COC(=O)/C=C/c1ccc(Cl)cc1Cl)Nc1cc(C(F)(F)F)ccc1N1CCOCC1 | 8.56%
31 | O=C1CC2(CCN(C(=O)C3CC(=O)N(c4ccccc4)C3)CC2)Oc2ccccc21 (stereo not shown) | -77.4%
32 | CCOc1ccccc1Cn1c(=O)sc2ccccc21 | 7.43%
33 | CC1(C)O[C@@H]2C[C@H]3[C@@H]4CCC5=CC(=O)C=C[C@]5(C)[C@@]4(F)[C@@H](O)C[C@]3(C)[C@]2(C(=O)CO)O1 | 13.7%
34 | N#CC1=C(N)OC2=C(C(=O)CCC2)C12CCN(C(=O)OCc1ccccc1)CC2 | -55.9%
35 | COc1ccc(N2CCN(C(=O)c3ccc(NS(=O)(=O)c4ccc(F)c(F)c4)cc3)CC2)cc1 | -44.3%
36 | COc1ccc(CCNC(=O)CCCOc2ccc(Cl)cc2)cc1OC | -15.3%
37 | CCOc1cc(/C=C2/C(=N)N3C(=NC2=O)SN=C3S(=O)(=O)C(C)C)ccc1OC(=O)c1ccco1 | 3.02%
38 | O=[N+]([O-])c1ccc(NCCO)c2ncccc12 | 2.11%
39 | CC1CN(Cc2nc3c(c(=O)n(C)c(=O)n3C)n2Cc2cccc(Cl)c2)CC(C)O1 (stereo not shown) | -14.2%
40 | O=C(Nc1ccc(N2CCOCC2)c2nonc12)C1CCCC1 | 3.34%
41 | COc1ccc2c(c1)C=C(CN1CCN(C(C)C)C(CCO)C1)CO2 (stereo not shown) | 5.68%
42 | CCCN1CNC(=S)N(CCc2ccccc2)C1 | 8.83%
43 | CCOc1ccc(S(=O)(=O)N2CCOCC2)cc1NC(=O)CN1C(=O)NC2(CCCCC2)C1=O | -17.9%
44 | CCc1nn(CC(=O)NCCCN2CCCC2=O)c(=O)c2cc3sccc3n12 | -12.3%

Row | Structure (SMILES) | hERG current change (%, negative = inhibition) at 10uM
45 | Cc1cc(C)n2nc(C(=O)OCCOc3ccc(F)cc3)nc2n1 | -12.3%
46 | CN(CC(=O)Nc1ccc(S(=O)(=O)N2CCCC2)cc1)Cc1c(F)cccc1Cl | -7.41%
47 | COc1ccc2cc(C(=O)OC(C)C)sc(=O)c2c1OC | 2.45%
48 | Cn1c(-c2ccccc2)cnc1NCc1cccc([N+](=O)[O-])c1 | -72%
49 | O=C(Nc1cccc(F)c1)c1cccc2c1C(=O)N(C1CCCCC1)C2 | 12.2%
50 | Cc1ccc(S(=O)(=O)/C(C#N)=C/c2c(N3CCN(C)CC3)nc3ccccn3c2=O)cc1 | -59.1%
51 | CN1CCN(C(=O)CCCOc2ccc(Cl)cc2Cl)CC1 | -61.6%
52 | Cn1nnnc1SCc1cc(=O)[nH]c2ccccc12 | 2.31%
53 | COc1ccc(/C(=N\O)c2ncc(C(F)(F)F)cc2Cl)cc1 | -3.33%
54 | OC(CN1CCN(c2ccc(F)cc2)CC1)c1ccc(Cl)cc1 (stereo not shown) | -37.9%
55 | COCCNc1ccc(-c2n[nH]c(=O)c3ccccc23)cc1[N+](=O)[O-] | 9.51%
56 | COc1ccc(CN2CC(C(=O)NCCC(C)C)CC2=O)cc1 (stereo not shown) | 10.5%
57 | CCN(CC)CCN(C(=O)c1ccc2c(c1)OCCO2)c1nc2cc(C)cc(C)c2s1.Cl | -69.9%
58 | COc1ccc(CCNCC(O)COc2ccc(OC)cc2C(C)(C)C)cc1 (stereo not shown) | -38.8%
59 | COCCCn1c(SCC(=O)NC2CCCC2)nnc1-c1ccco1 | 9.39%
60 | CC(C)(C)c1nnc(NS(=O)(=O)c2ccc([N+](=O)[O-])cc2)s1 | 28.3%
61 | O=C(Nc1cccc(-n2cnnn2)c1)c1cccnc1 | 4.53%
62 | Cc1oc(-c2cc(F)ccc2F)nc1CN1CCC(C(=O)N2CCOCC2)CC1 | -42.8%
63 | Cc1ccsc1C(=O)C1CCCN(Cc2cccc(-n3cccn3)c2)C1 (stereo not shown) | -65.4%
64 | Cc1nn(Cc2ccc(Cl)cc2)c2sc(C(=O)O)cc12 | 31.1%
